SMILES strings stand for the structures. Records with an inconclusive call do not appear. The source made the active and inactive calls.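 Rule for the calls, unless noted: active = inhibition above the screen-wide mean plus 3 SD, about 51%; inactive = the rest.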

The text below walks through data of PubChem BioAssay.

The nature of assay [1]: rapamycin-like changes in RPL19A-GFP expression – cell-based, S. cerevisiae, multiplex flow cytometry, primary screen (AID 1862; in the data active = percent of DMSO control GFP below about 86%;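 note: lower values mimic rapamycin by blocking the RPL19A rise seen in DMSO cells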). The note with it: S. cerevisiae RPL19A-GFP strain, flow cytometry fluorescence, 3 h; at 10 µM; stronger effect = lower value. For orientation: Flow cytometry measures light scatter and fluorescence of single cells or particles in a stream.
Assay [2] in a line: TOR pathway GLN3 branch reporter MEP2-GFP changes – S. cerevisiae, multiplex flow cytometry, primary screen (AID 1867;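 active = GFP response, as percent of the DMSO control, above the screen-wide mean plus 3 SD, about 139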;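 note: median GFP channel fluorescence of barcode-gated MEP2-GFP cells measured by flow cytometry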). To be noted: S. cerevisiae MEP2-GFP strain, 3 h, at 10 µM, stronger effect = higher value, 100% means same as DMSO wells.
Assay [3] is described as follows: TOR pathway RTG branch CIT2 reporter changes – S. cerevisiae, GFP fusion, multiplex flow cytometry, primary screen (AID 1870;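 active = percent response above a set limit, the screen-wide mean plus 3 SD, cut at about 130% in these data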;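 note: barcoded CIT2-GFP strain pooled with four other GFP strains with rapamycin as positive control; median GFP fluorescence per well over plate mean of DMSO wells so 100% = DMSO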). To be noted: S. cerevisiae CIT2-GFP expression, 3 h, at 10 µM, stronger effect = higher value.
Assay [4] can be described thus: TOR pathway LAP4-GFP level changes – S. cerevisiae, multiplex flow cytometry, primary screen (AID 1873;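 active = GFP signal, as percent of the solvent control, above the screen mean plus 3 SD, about 149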). To be noted: S. cerevisiae LAP4-GFP expression, 3 h, at 10 µM, stronger effect = higher value.
The nature of assay [5]: yeast AGP1-GFP level changes, GLN3 branch – cell-based, multiplex flow cytometry, S. cerevisiae, primary screen (AID 1887;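 active = GFP signal above the screen-wide mean plus 3 SD, that is over about 124.5% of the solvent control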;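 note: AGP1-GFP fusion strain of S. cerevisiae within a five-strain barcoded multiplex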). The note with it: 3 h, at 10 µM, stronger effect = higher value.
The nature of assay [6]: reduced mouse 2C T cell binding to pMHC/ICAM-1 vesicles – MLPCN validation set, flow cytometry, LFA-1/ICAM-1 modulator project, pilot screen (AID 2523;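 active = response below a set limit, under 55% cells CD8-positive and vesicle-bound, and CD8 cells' 90th-percentile brightness under 279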;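 for vesicle binding response: mean PE anti-B7-1 fluorescence of CD8+ cells relative to row control; 100% = QL9-loaded vesicles with DMSO vehicle in the same plate row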). The note with it: 2C mouse CD8+ T cells, at 7 µM, stronger effect = lower value; double positive events: measured here: CD8+/vesicle+ event percentage.
Assay [7] has as its target Integrin beta-1 (Homo sapiens) + Integrin alpha-4 (Homo sapiens) (UniProt P13612+P05556). As to the kind of experiment: alpha4beta1 integrin LIBS antibody binding reduction – U937 cells, HUTS-21 mAb, flow cytometry, validation set, VLA-4 allosteric modulator project, pilot screen (AID 2674;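 active = inhibition above 50%, about 3 SD of the validation set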;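 note: antibody binding induced by the VLA-4 ligand LDV present at three times its Kd; 0% = LDV ligand with antibody and no compound and 100% = antibody without LDV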). To be noted: HUTS-21 LIBS mAb binding, at 6.7 µM, stronger effect = higher value, binding induced by LDV ligand.

The nature of assay [8]: calorie-restriction mimetic ROS inhibitors, yeast – validation compound set, pilot screen (AID 2706;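 active = superoxide response below 65% of plate, a cut near 3 SD across the whole screen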;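 note: yeast exposed to compound for one week at 30 degrees C before staining; 100% = mean of all compound wells on the same plate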). To be noted: S. cerevisiae aging, superoxide DHE fluorescence; at 10 µM; stronger effect = lower value.
For assay [9], the target named is Beta-adrenergic receptor kinase 1 (Homo sapiens) (UniProt P25098). As to the kind of experiment: GRK2 binders displacing RNA aptamer, biochemical, validation, human GRK2, bead flow cytometry (AID 488806;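 active = aptamer binding inhibition above 30%, about 3 SD of noise from non-fluorescent compounds; inactive = inhibition at or below 30%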). To be noted: bead-bound GRK2, FAM-aptamer displacement, at 10 µM, stronger effect = higher value.
Assay [10] concerns the target Beta-2 adrenergic receptor (Homo sapiens) (UniProt P07550). In words: agonist-induced loss of surface beta2AR – cell-based, FAP fluorogen, flow cytometry, validation set, pilot screen (AID 504459;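 active = percent response above 42, roughly 3 SD of non-fluorescent test compounds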;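 note: agonist-driven loss of surface beta2AR via internalization measured by FAP dye flow cytometry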). To be noted: Am2.2-beta2AR cells, at 10 µM, stronger effect = higher value.
Assay [11] addresses AP-2 complex subunit beta (Homo sapiens) (UniProt P63010). As to the kind of experiment: beta-arrestin/AP2 interaction blockers – biochemical, validation set, GST-AP2 beads, flow cytometry, pilot screen (AID 504541;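 active = inhibition above 54%, about 3 SD of non-fluorescent compounds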;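 note: AP2 carries R879A mutation and is captured from E. coli lysate; bead-bound FITC arrestin peptide fluorescence measuring arrestin peptide binding to AP2; 0% = DMSO wells and 100% = excess unlabeled arrestin peptide control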). To be noted: FITC arrestin peptide, at 10 µM, stronger effect = higher value, AP2 beta2 appendage fragment, R879A mutant.
Assay [12] in a line: cytosolic pH regulators acting via V-ATPase – S. cerevisiae, pHLuorin, HTS validation (AID 504600; in the data active = response above about 15%;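 note: plate controls were DMSO for no effect and reference compound for full effect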). The note with it: V-ATPase proton transport, at 10 µM, stronger effect = higher value.
Assay [13] relates to anti-desmoglein-3 scFv antibody binding to human DSG3. In words: blockers of pathogenic pemphigus antibody–desmoglein-3 binding – biochemical, validation compound set, bead-based, flow cytometry, pilot screen (AID 588368;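 active = binding below the plate cutoff, the plate median minus 3 SD, with a reading above zero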;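 note: signal is the median channel fluorescence of bead-bound GFP antibody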). To be noted: Protein G beads, DSG3-Fc, scFv-GFP binding, at 10 µM, stronger effect = lower value.
The nature of assay [14]: Nile Red efflux blockade in pump-expressing yeast – validation compound set, multiplex, phenotypic, pilot screen (AID 588506;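 active = efflux inhibition above 0.42, the validation set average plus 4 SD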;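 note: Nile Red retained in cells so higher fluorescence means more efflux inhibition; 0 = negative control wells and 1 = enniatin B 25 µM full block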). The note with it: S. cerevisiae pump-expressing triplex, Nile Red efflux flow cytometry; at 10 µM; stronger effect = higher value; the pumps come from Candida albicans.
The target in assay [15] is ATP-binding cassette sub-family B member 6 (Homo sapiens) (UniProt Q9NP58). In words: blockers of ABCB6-driven porphyrin uptake – K562-ABCB6 cells, flow cytometry, validation set, pilot screen (AID 588550).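 Note: 0% = DMSO wells and 100% = benzethonium chloride 70 µM positive control.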 The note with it: K562-ABCB6 porphyrin accumulation, 1 h, at 10 µM, stronger effect = higher value.
Assay [16] in a line: AML differentiation inducers, ER-HoxA9 marrow cells – cell-based, GFP/MAC1 double positive, flow cytometry, validation set, primary screen (AID 588685;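 active = differentiation response of at least 50%, scaled between solvent and reference control, from cells with both markers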;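 note: compound exposure lasts four days before antibody staining and flow analysis; 0% = DMSO wells and 100% = 5 µM fulvestrant positive control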). The note with it: stronger effect = higher value, normalized: vehicle 0, fulvestrant 100.

Beta-adrenergic receptor kinase 1 (Homo sapiens), sequence (P25098 whole entry, looked up): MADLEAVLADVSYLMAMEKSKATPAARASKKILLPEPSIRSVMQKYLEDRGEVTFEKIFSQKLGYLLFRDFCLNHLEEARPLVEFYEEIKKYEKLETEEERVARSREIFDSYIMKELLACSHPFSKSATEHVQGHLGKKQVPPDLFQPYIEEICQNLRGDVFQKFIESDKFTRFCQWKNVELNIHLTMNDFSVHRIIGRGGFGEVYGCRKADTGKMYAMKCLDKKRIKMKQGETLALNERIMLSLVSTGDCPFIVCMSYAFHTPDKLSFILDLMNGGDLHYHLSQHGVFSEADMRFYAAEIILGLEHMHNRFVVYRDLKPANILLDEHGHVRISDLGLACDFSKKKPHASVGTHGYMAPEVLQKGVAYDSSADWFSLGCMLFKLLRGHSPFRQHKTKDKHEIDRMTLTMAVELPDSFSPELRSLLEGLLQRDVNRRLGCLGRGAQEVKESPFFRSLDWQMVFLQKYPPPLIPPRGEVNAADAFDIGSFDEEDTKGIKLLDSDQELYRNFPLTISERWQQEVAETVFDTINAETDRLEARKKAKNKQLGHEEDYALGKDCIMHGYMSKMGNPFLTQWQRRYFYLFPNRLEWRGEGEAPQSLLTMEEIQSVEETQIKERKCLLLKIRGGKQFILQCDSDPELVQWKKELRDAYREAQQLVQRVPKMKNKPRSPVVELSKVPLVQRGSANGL
AP-2 complex subunit beta (Homo sapiens), sequence (P63010 whole entry, looked up, the tested form may be a part, one chain of several): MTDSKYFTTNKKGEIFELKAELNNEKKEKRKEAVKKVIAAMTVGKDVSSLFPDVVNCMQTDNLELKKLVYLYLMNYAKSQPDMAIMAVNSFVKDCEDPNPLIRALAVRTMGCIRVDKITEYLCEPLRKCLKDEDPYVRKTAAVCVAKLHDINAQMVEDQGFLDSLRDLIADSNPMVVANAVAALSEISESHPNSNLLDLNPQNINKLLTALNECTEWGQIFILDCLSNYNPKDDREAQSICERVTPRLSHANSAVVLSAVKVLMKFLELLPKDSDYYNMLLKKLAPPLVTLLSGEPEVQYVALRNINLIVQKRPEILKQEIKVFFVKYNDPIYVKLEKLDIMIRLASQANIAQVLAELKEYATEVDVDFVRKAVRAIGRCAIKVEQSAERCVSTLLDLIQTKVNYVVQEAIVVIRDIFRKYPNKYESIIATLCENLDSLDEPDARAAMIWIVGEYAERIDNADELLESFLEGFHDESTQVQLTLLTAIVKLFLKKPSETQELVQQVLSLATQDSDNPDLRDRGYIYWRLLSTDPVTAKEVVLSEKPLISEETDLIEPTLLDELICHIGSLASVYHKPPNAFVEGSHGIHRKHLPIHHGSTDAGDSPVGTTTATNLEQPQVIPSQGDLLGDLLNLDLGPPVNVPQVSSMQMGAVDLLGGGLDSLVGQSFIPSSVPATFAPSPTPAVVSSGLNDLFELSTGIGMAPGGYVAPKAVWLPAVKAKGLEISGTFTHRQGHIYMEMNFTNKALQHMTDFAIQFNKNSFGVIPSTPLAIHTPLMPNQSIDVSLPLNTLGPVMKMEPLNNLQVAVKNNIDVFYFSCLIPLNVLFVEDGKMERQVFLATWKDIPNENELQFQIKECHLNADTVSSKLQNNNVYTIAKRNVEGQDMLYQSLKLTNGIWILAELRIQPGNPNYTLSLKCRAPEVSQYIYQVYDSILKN
ATP-binding cassette sub-family B member 6 (Homo sapiens), sequence (Q9NP58 whole entry, looked up): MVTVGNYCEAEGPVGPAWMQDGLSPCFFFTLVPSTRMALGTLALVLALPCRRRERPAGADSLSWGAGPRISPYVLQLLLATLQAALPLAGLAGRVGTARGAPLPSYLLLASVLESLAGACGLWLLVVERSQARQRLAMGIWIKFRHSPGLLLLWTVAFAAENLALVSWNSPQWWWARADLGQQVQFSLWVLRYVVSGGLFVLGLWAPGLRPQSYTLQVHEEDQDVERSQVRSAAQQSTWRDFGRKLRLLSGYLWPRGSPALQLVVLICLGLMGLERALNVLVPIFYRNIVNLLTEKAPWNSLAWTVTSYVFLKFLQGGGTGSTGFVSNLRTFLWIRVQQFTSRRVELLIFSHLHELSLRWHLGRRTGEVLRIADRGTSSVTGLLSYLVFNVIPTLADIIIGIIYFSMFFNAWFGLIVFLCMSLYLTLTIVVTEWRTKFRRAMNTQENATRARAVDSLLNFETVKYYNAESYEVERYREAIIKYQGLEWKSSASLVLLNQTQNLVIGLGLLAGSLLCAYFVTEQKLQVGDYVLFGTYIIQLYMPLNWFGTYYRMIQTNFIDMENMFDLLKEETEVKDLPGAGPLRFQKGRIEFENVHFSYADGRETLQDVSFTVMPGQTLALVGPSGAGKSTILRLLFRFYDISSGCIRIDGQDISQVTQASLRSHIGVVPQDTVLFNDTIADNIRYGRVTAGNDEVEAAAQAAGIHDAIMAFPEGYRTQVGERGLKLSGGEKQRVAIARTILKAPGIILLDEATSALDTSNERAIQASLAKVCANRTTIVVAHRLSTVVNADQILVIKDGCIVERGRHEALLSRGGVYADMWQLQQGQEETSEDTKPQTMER
Beta-2 adrenergic receptor (Homo sapiens), sequence (P07550 whole entry, looked up): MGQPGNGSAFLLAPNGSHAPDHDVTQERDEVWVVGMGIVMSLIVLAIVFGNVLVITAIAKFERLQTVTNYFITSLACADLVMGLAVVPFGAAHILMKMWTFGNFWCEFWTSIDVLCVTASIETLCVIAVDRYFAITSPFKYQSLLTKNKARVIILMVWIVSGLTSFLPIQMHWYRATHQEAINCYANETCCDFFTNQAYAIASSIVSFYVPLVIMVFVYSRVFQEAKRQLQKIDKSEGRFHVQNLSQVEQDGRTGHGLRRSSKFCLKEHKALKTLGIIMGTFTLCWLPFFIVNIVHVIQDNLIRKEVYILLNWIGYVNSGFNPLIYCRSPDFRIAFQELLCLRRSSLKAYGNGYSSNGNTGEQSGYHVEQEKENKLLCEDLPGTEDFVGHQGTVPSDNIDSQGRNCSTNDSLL
Integrin beta-1 (Homo sapiens) + Integrin alpha-4 (Homo sapiens), sequence (P05556 whole entry, looked up): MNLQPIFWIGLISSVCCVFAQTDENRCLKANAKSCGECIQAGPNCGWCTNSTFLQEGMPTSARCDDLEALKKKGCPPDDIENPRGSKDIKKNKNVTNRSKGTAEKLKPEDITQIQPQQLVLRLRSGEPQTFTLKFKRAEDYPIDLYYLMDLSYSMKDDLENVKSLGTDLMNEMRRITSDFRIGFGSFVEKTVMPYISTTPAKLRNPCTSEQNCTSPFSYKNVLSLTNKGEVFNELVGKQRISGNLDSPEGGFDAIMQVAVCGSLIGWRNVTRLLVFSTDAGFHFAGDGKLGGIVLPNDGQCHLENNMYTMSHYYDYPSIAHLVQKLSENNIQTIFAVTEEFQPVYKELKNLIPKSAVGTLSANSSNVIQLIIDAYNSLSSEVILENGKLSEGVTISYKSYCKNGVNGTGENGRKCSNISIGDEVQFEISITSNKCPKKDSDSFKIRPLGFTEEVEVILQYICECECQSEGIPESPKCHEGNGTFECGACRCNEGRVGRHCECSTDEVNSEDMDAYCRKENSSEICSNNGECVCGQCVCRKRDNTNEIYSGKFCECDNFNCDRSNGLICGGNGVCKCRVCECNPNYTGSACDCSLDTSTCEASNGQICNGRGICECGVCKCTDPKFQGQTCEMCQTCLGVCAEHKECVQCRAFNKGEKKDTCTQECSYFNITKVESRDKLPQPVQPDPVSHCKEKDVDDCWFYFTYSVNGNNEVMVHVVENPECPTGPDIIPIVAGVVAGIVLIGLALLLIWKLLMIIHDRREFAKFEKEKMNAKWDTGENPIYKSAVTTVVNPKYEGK
Integrin beta-1 (Homo sapiens) + Integrin alpha-4 (Homo sapiens), sequence (P13612 whole entry, looked up): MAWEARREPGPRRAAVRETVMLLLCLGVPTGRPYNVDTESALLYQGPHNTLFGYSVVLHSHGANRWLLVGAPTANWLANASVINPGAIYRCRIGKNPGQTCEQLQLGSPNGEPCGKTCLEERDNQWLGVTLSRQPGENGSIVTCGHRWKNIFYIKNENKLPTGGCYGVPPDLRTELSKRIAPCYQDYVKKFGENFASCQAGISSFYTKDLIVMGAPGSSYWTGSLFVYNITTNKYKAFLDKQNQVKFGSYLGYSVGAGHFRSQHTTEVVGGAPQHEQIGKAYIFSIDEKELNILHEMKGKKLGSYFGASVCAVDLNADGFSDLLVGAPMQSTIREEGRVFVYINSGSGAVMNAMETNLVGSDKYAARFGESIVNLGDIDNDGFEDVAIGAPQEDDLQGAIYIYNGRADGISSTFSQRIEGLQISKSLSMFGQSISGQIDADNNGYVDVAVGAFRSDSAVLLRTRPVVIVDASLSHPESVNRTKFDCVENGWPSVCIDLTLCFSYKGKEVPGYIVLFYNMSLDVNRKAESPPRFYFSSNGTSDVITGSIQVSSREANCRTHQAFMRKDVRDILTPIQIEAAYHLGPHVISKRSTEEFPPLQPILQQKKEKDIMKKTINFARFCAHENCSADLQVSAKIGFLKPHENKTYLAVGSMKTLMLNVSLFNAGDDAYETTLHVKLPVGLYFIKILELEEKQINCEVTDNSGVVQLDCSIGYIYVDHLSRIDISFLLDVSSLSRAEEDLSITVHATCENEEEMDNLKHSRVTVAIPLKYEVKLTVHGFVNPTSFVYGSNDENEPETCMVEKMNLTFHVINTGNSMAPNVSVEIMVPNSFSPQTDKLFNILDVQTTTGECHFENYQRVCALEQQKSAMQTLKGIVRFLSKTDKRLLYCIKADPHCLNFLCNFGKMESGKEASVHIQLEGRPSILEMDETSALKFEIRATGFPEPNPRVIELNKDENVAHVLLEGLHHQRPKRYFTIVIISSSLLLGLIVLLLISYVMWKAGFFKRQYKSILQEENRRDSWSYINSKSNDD

Regarding `CCC(=O)Oc1ccc(C(=O)Nc2ccc([N+](=O)[O-])cc2)cc1`, the percent of DMSO control GFP in assay [1] was 87.8% (inactive). Moreover, the GFP response vs DMSO in assay [2] is 148% (active); in [4], 82.5% (inactive). Further, the percent response of DMSO control in assay [3] is 90% (inactive). Further, the GFP response, % of DMSO in assay [5] is 80.8% (inactive). The same compound returned a double positive events in assay [6] of 61.8%. In assay [6], the vesicle binding response was 195% (inactive). Besides, the inhibition – broadly, the relative decrease from the control value, in per cent – was -0.33% (inactive) in assay [7], 15.9% (inactive) in assay [11] and 14% (inactive) in assay [15]. Besides, the superoxide response (% of plate) in assay [8] was 88.4% (inactive). For the same compound, the aptamer binding inhibition in assay [9] is 5% (inactive). Also, the response was 4.9% (inactive) in assay [10] and -4.69% (inactive) in assay [12]. In addition, in [13], the binding (% of control) was 100% (inactive). The efflux inhibition (fraction of control) in [14] was -0.38 (inactive). Also, the differentiation response in assay [16] was -6.55% (inactive).

As to `COc1ccc(C2NC(=O)c3ccccc3O2)c(OC)c1OC` (stereo not drawn), the percent of DMSO control GFP in [1] is 105% (inactive). Besides, the GFP response vs DMSO in [2] was 104% (inactive); in assay [4] it was 101% (inactive). Besides, the percent response of DMSO control in [3] was 111% (inactive). In addition, the GFP response, % of DMSO in assay [5] was 104% (inactive). Further, in assay [6], the double positive events stood at 61.2%. The vesicle binding response in assay [6] was 200% (inactive). For the same compound, the inhibition in [7] is -7.72% (inactive); in assay [11] it was -2.37% (inactive); in [15] it was 0% (inactive). Besides, the superoxide response (% of plate) in assay [8] was 89.7% (inactive). Further, the aptamer binding inhibition in assay [9] was 5% (inactive). The figures for the response in assay [10] and in [12] were -12.7% (inactive) and 1.87% (inactive), respectively. In addition, the binding (% of control) in assay [13] was 95.5% (inactive). Also, the efflux inhibition (fraction of control) in assay [14] is 0.11 (inactive). Further, the differentiation response in assay [16] is -1.71% (inactive).

On to `COc1cc(-c2cccs2)cc(=O)c2c(C)oc(C)c12`, for which the percent of DMSO control GFP in assay [1] was 97.6% (inactive). For the same compound, the figures for the GFP response vs DMSO in assay [2] and in assay [4] were 105% (inactive) and 142% (inactive), respectively. Moreover, the percent response of DMSO control in assay [3] is 84.4% (inactive). In [5], the GFP response, % of DMSO was 93.2% (inactive). In addition, the double positive events in assay [6] came to 62.6%. The vesicle binding response in assay [6] was 235% (inactive). Moreover, the results for the inhibition in [7], in [11] and in [15] were -160% (inactive), 54.7% (active) and 2% (inactive), respectively. In assay [8], the superoxide response (% of plate) was 96.1% (inactive). Besides, in [9], the aptamer binding inhibition was -1% (inactive). Further, the response is 54% (active) in assay [10] and -7.46% (inactive) in assay [12]. For the same compound, in [13], the binding (% of control) was 105% (inactive). Further, the efflux inhibition (fraction of control) in assay [14] was 0.26 (inactive). Also, in assay [16], the differentiation response was 4% (inactive).

With `Nc1ccc(S(=O)(=O)NC(=O)c2ccccc2)cc1`, the percent of DMSO control GFP in assay [1] is 100% (inactive). In addition, the GFP response vs DMSO was 103% (inactive) in [2] and 99.9% (inactive) in assay [4]. For the same compound, the percent response of DMSO control in [3] is 96.6% (inactive). Moreover, the GFP response, % of DMSO in assay [5] was 100% (inactive). In [6], this compound displayed a double positive events of 57.6%. Also, the vesicle binding response in assay [6] is 30.6% (inactive). Besides, the inhibition in assay [7] is -6.68% (inactive); in assay [11], -15.4% (inactive); in [15] it was 11% (inactive). In assay [8], the superoxide response (% of plate) is 110% (inactive). Moreover, in assay [9], the aptamer binding inhibition is 1% (inactive). In addition, the response was -5.78% (inactive) in [10] and 5.4% (inactive) in assay [12]. For the same compound, the binding (% of control) in assay [13] is 99.3% (inactive). In addition, in assay [14], the efflux inhibition (fraction of control) was -0.07 (inactive). Also, the differentiation response in assay [16] was 1.22% (inactive).
